Source: PubChem
An excerpt weighted towards active compounds, which were near 11% of everything screened.
HSD17B inh: blocks hydroxysteroid 17-beta dehydrogenase activity. Q99714. recombinant HSD17B10, NADH fluorescence kinetic. Potency, µM (titrated, usually from 57.1 µM), without a hit: top-dose activity change, negative = inhibition, hits mostly inhibitors. hit rate 7.6% among 75,000. AID 893;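 also: the protocol describes HADH2 (HSD17B10) and not the HSD17B4 of the title; nearly all actives have a fitted effect of over 70% in size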
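Enzyme plus compound, 15 min room temperature; substrate mix added (NAD+ 1 mM, beta-hydroxybutyryl-CoA 90 uM final); plates read kinetically for NADH fluorescence. HADH2 was His-tagged, E. coli-derived, 20 nM.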
HADH2 inhib: inhibitors of human HADH2 dehydrogenase. Q99714. recombinant HADH2, NADH fluorescence, beta-hydroxybutyryl-CoA. Potency, µM (top dose mostly 57.1 µM), without a hit: at the top dose activity change, negative = inhibition, hits mostly inhibitors. hit rate 3.4% among 73,000; also: nearly all actives have a fitted effect of over 60% in size
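NADH fluorescence (ex 360/em 450 nm) read every 30 s for 4 min; activity taken as last-minus-first time point difference. Enzyme 20 nM, NAD+ 1 mM, beta-hydroxybutyryl-CoA 90 uM, pH 9.0 Tris buffer.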
PK Bst: pyruvate kinase (B. stearothermophilus) modulation; purified pyruvate kinase, luminescence ATP production; ribose 5-phosphate activator present at AC10; Potency, µM; hit rate 1.2% among 51,000; in the data active = potency below about 11 µM; inconclusive = mostly about 12 µM to 25 µM;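 the screen sought inhibitors and activators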;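 also: scaled between full activation by ribose 5 phosphate and full inhibition by luteolin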
15-hLO inh: 15-hLO (ALOX15) enzyme inhibition. purified 15hLO-1, xylenol orange hydroperoxide absorbance. Potency, µM (titrated, usually from 57.1 µM), for inactives: at the top dose activity change, negative = inhibition, most hits filed as inhibitors. hit rate 1.4% among 74,000. AID 887; also: nearly all actives have a fitted effect of over 55% in size
Target sequence (P16050 whole entry, looked up): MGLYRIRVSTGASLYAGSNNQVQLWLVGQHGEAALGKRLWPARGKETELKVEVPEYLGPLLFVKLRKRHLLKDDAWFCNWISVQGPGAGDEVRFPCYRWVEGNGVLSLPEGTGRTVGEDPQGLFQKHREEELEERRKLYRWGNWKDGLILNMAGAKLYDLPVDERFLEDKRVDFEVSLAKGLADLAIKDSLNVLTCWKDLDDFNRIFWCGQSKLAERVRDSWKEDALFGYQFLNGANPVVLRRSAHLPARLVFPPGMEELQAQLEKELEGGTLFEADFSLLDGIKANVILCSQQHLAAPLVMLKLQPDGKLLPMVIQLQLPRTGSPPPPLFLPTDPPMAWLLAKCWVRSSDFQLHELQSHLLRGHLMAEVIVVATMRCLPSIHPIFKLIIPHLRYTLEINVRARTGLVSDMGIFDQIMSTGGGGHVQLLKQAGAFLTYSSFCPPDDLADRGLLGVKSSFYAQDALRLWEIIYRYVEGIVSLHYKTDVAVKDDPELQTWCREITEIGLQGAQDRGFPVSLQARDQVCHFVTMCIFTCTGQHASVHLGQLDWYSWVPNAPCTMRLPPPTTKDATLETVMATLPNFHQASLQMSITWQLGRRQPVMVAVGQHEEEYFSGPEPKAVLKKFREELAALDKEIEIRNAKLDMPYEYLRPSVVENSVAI
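Hydroperoxide formed from arachidonic acid (50 uM) by purified human 15hLO-1 (40 nM) oxidizes ferrous iron, and the ferric-xylenol orange complex is read at 573 versus 405 nm. Compounds were preincubated 15 min; reaction ran 6 min at room temperature.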
ERK AVP block: vasopressin-driven ERK pathway inhibition | HEK293-V1b, vasopressin-stimulated pERK AlphaScreen | Potency, µM (doses to about 57.5 µM), for the others: top-dose activity, negative = inhibition, most hits filed as inhibitors | hit rate 0.99% among 72,000; also: nearly all actives have a fitted effect of over 55% in size
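Overnight-seeded V1b-HEK293 cells in 1% FBS got compound, then vasopressin (25 nM final, 5 min, 37C), then lysis buffer. AlphaScreen detection of phospho-ERK; activity normalized to basal and full-stimulation controls.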
Luciferase inh: firefly luciferase inhibition; purified firefly luciferase, luminescence, 8 min; Potency, µM (series often up to 57.1 µM), for inactives: at the top dose activity change, negative = inhibition, actives largely listed as inhibitors; hit rate 2.2% among 72,000; P08659; also: nearly all actives have a fitted effect of over 40% in size
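Substrate buffer containing 10 uM ATP (pH 7.2 imidazole, Mg2+, KCl, detergent, BSA) is dispensed, compound pinned in, then luciferase/luciferin detector mix added. After 8 min at ambient temperature, light output is measured.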
Numbers without * were called inactive; i = inactive; ? = inconclusive; . = not tested or not shown; ! = not active in a repeat; [ ] = remark or other dose. Unless noted, calls follow the shape of the dose curve; as a rule, active = well fitted curve in the direction sought with a large enough effect; inconclusive = small, poorly fitted or top-dose-only effect, or another doubt; inactive = no such curve, though single readings can be large; an effect the other way counts as inactive or inconclusive. Unless noted, % is scaled to controls: 0 for no effect and ±100 for the full control effect; potency is read from the fitted curve at half-maximal effect.

SMILES	HSD17B inh	HADH2 inhib	PK Bst	15-hLO inh	ERK AVP block	Luciferase inh
O=P(C1=C(N2CCOCC2)/C(=C\c2ccccc2)CC1)(N1CCOCC1)N1CCOCC1	-11%	-12%	>57	-3%	-4%	1%
COCC(=O)N1CCC2(CCCN(Cc3ccccc3)C2)CC1	12%	-4%	.	7%	9%	-2%[11.4 µM]
N=C(N)SCCc1ccc(CCSC(=N)N)cc1	5%	-14%	.	-5%	13%	-1%
CCOC(=O)c1c(NC(=O)c2ccc(Br)o2)sc(C)c1CC	32µM*	32µM*	.	-16%	43%	0%
COc1ccccc1O	4%	-9%	.	-10%	8%	.
C[C@@H]1CC2(OC[C@]3(C)O[C@H]23)O[C@H]2C[C@@]3(C)[C@@H]4CC[C@H]5C(C)(C)C(O[C@@H]6OC[C@@H](O)[C@H](O)[C@H]6O)CC[C@@]56C[C@@]46CC[C@]3(C)[C@@H]12 (some centres not stated)	-5%	-11%	.	8%	19%	.
N#Cc1cc2sc3nc4ccccc4n3c2cc1C#N	-9%	4%	>57	4%	-5%	0%
O=c1[nH]c(=S)[nH]c2c1CN(CCCN1CCOCC1)CN2	-3%[11.4 µM]	2%[11.4 µM]	.	0%[11.4 µM]	15%[11.5 µM]	2%[11.4 µM]
COC(=O)c1ccc(CSc2nc3ccccc3o2)cc1	-9%	4%	i	-5%	73%	16µM*
O=[N+]([O-])c1cccc(C(F)(F)F)c1	3%	1%	.	4%	-9%	.
CCCN(Cc1cc2cc(OC)ccc2[nH]c1=O)C(=O)c1ccncc1	32µM*	-17%	>57	-21%	-23%	2%
O=C(c1ccccc1)[C@H](Nc1ccc2ccccc2c1)c1ccccc1	-1%[11.4 µM]	?	.	2%[11.4 µM]	-7%[11.5 µM]	-21%[11.4 µM]
COc1cc(/C=C(\C#N)C(N)=O)cc(CSc2nc3ccccc3s2)c1O	?	13µM*	.	-15%[25.6 µM]	-18%	3%
O=C(CC1SC2=NCCN2C1=O)Nc1ccc(Br)cc1 (configuration not stated)	0%	4%	>57	1%	-1%	1%
CC(C)c1cccc2cc3c(nc12)-c1cccc(=O)n1C3	13µM*	86%	.	.	-8%	.
COc1ccc(-c2nnc(-c3cccs3)o2)cc1OC	32µM*	10%	.	-3%	?	13µM*
O=c1c(O)c(-c2ccc(O)c(O)c2)oc2ccccc12	-23%	0.13µM*	.	2µM*	?	0%[11.4 µM]
c1ncc(-c2ccoc2)c(NC2CC2)n1	-19%	10µM*	.	?	-1%	-1%[2.29 µM]
C[C@]12CCC(=O)C=C1CCC1C2C(=O)C[C@]2(C)C1CC[C@]2(O)C(=O)CO (some centres not stated)	13µM*	.	.	9%	9%	.
CN(Cc1ccccc1)S(=O)(=O)c1ccc2[nH]cc(C(=O)NCC3CCCO3)c(=O)c2c1 (configuration not stated)	25µM*	?	>57	-17%	-23%	3%
CCOC(=O)COc1ccc(CCNC(C)=O)cc1	0%	20%	>57	2%	3%	1%
Cc1ccsc1C=Nc1ccc(O)cc1	?	2.5µM*	.	?	-17%	-7%
O=c1ccn([C@H]2O[C@H](CO)[C@@H](O)[C@@H]2O)c(=O)[nH]1	.	10%	.	.	.	1%[11.4 µM]
COc1ccc(S(=O)(=O)Nc2ccccc2C(=O)O)cc1	?	17%	.	-5%	.	.
S=c1[nH]nc(-c2ccco2)n1C1CCCCC1	.	.	i	.	.	2%[25.5 µM]
SMILES	HSD17B inh	HADH2 inhib	PK Bst	15-hLO inh	ERK AVP block	Luciferase inh
O=c1c2ccccc2c(C=NCCO)c(O)n1-c1ccccc1	11%	2%	.	7%	-19%	2%
CN1CCN(Cc2nc3c(c(=O)[nH]c(=O)n3C)n2Cc2c(F)cccc2Cl)CC1	2%	9%	.	2%	.	3%
CCCNC(=O)OC[C@@H]1O[C@H](CCO/N=C(\C)CCN2CCc3nc(-c4ccccc4)c(-c4ccccc4)cc3C2)C=C[C@@H]1Oc1ccc(OC)cc1	7%[11.4 µM]	15%[11.4 µM]	.	-1%[11.4 µM]	-2%[11.5 µM]	0%[11.4 µM]
CCOC(=O)C1CCCN(C(=O)Cn2cnc3c2c(=O)n(C)c(=O)n3C)C1 (configuration not stated)	0%	-8%[11.4 µM]	.	0%[11.4 µM]	7%	2%
O=C(O)/C(=C\c1ccncc1)c1cccc2ccccc12	5%[11.4 µM]	1%[11.4 µM]	.	9%[11.4 µM]	-4%[11.5 µM]	2%[11.4 µM]
Fc1ccc(-c2nc3n(n2)Cc2ccccc2-3)cc1	4%	14%	2.5*	-1%	-19%	4µM*
O=c1c(-c2ccc(F)cc2)nc2cnc(Oc3ccccc3)nc2n1C[C@H]1CCCO1	?	3%	.	1%	-18%	-2%[11.4 µM]
Cc1cc(NC(=O)c2ccccc2NS(=O)(=O)c2c(C)c(C)cc(C)c2C)no1	32µM*	32µM*	>57	6%	10%	4%
CCCCCCC=O	1%	3%	.	-1%	29%	.
CCOC(=O)C1CCCN(C(=O)c2cc3c(=O)n4cccc(C)c4nc3n2C)C1 (configuration not stated)	3.2µM*	-14%	>57	4%	2%	0%
CC(=O)c1cc(-c2ccccc2)n(CC(=O)N2CCC(N3CCCCC3)CC2)c1C	-3%	-1%	>57	9%	10%	0%
CC(C)=N[C@H](C(=O)O)C(C)(C)S	0%[11.4 µM]	-10%[11.4 µM]	.	-4%[11.4 µM]	10%[11.5 µM]	1%[11.4 µM]
Cc1c(NC(=O)CN2c3cccc4cccc(c34)S2(=O)=O)c(=O)n(-c2ccccc2)n1C	?	?	11*	1%	-17%	-1%
c1ccc(-c2cccc(N3CC4(CCNCC4)C3)c2)cc1	32µM*	-17%	.	-3%	5%	-1%[11.4 µM]
CCCC(C(=O)NC1CCCC1)N(CCCN1CCOCC1)C(=O)c1snc(C(N)=O)c1N (configuration not stated)	32µM*	-16%	>57	4%	-3%	-2%
CC1(C)Cc2c(C#N)c(N3CCOCC3)nc(-c3ccccc3)c2CO1	.	.	>26	.	.	-3%[25.5 µM]
Cc1ccc2c(c1)-c1cc(C)nn1C(c1sccc1C)N2 (configuration not stated)	32µM*	-26%	11*	?	13%	?
C/C(=C\CO)CCC(C)CCCC(C)CCCC(C)C (configuration not stated)	-12%	.	.	-5%	28%	.
COc1ccccc1/C=c1\sc2nc(-c3ccco3)nn2c1=O	25µM*	?	>57	-17%	-26%	-3%
COC(=O)c1ccc(CSc2nc3c(cnn3-c3ccc(C)c(C)c3)c(=O)[nH]2)o1	6%	-15%	>57	0%	5%	1%
CC(C)CO/N=C1/C[C@@H](O)[C@@H](O)[C@@H]2[C@@H]3C(=O)N(Cc4ccccc4)C(=O)[C@H]3CC[C@H]12	-2%[11.4 µM]	7%[11.4 µM]	.	3%[11.4 µM]	13%[11.5 µM]	3%[11.4 µM]
Cc1ccc(-c2nc3cc(NC(=O)C(C)C)ccc3o2)cc1	16µM*	35%	.	-3%	28%	5µM*
NCc1ccc(C(=O)O)cc1	5%[11.4 µM]	-1%[11.4 µM]	.	-1%[11.4 µM]	19%[11.5 µM]	1%[11.4 µM]
